# Source: PubChem BioAssay (National Center for Advancing Translational Sciences (NCATS))
# The list is not random: actives were taken first. Their share in the collection is about 4.8%.
# USP2a inh: qHTS Assay for Inhibitors of Ubiquitin-specific Protease USP2a Using CHOP2 as the Reporter; USP2 core, Ub-CHOP2 coupled fluorogenic reporter, 485/531; AID 463254, 2010; hit rate 0.01% among 330,000; Potency, µM (top dose mostly 38.3 µM), for the others: at the highest dose activity change, negative = inhibition, usual class: inhibitors; Ubiquitin carboxyl-terminal hydrolase 2 (Homo sapiens), O75604;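 further: potency means the concentration at half of the fitted maximal effect; plate controls were DMSO wells for no effect and full inhibition by NEM control for full effect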
# Target sequence (O75604 whole entry, looked up): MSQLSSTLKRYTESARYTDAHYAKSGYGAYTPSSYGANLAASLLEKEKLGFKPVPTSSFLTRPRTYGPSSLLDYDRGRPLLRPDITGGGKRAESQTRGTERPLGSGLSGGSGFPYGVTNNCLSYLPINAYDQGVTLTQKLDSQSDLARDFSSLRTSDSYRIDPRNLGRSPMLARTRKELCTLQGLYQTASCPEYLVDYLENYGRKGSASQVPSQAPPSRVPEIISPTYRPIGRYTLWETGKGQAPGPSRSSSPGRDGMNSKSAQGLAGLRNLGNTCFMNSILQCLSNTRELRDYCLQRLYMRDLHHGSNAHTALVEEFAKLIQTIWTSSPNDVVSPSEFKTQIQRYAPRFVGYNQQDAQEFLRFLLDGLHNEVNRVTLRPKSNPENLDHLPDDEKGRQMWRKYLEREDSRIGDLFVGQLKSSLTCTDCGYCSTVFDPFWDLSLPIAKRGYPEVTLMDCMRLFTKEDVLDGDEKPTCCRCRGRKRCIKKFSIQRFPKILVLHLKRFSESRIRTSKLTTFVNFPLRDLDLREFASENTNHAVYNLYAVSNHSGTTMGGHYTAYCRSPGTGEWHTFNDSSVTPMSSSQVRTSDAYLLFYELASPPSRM
#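 Cell-free coupled assay: 10nM USP2 core preincubated 30min RT with compound in Tris-HCl pH 8.0/CaCl2/CHAPS buffer, then 25nM Ub-CHOP2 and 25nM reporter substrate; fluorescence (Ex 485/Em 531) read after 60min RT, normalized to NEM inhibition, concentration-response curves fitted.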
# IL1B secr inh: qHTS for Inhibitors of Inflammasome Signaling: IL-1-beta AlphaLISA Primary Screen. activity change, % at 57.5 µM. hit rate 4.7% among 360,000. THP-1 LPS/ATP IL-1B secretion, AlphaLISA, 16 h; active compounds read low; in the data active means activity change below about -50%; inconclusive means mostly about -30% to -49%; further: on the % scale 0 is the no-effect control and ±100 the full control effect
#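 THP-1 cells pretreated 1 hr with compounds (up to 57.5 uM final), then stimulated with LPS (250 ng/mL final) plus ATP (1.25 mM final); secreted IL-1B measured by AlphaLISA after 16 hr, decreased signal indicating inhibition.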
# ATXN2 expr inh: Primary qHTS for Inhibitors of ATXN expression; Potency, µM (doses to about 57 µM), for the others: top-dose activity change, negative = inhibition, usual class: inhibitors; HEK-293 ATXN2-luciferase reporter, luminescence, 24 h; hit rate 0.72% among 360,000; further: potency means the concentration at half of the fitted maximal effect; on the % scale 0 is the no-effect control and ±100 the full control effect; nearly all actives have a fitted effect of over 55% in size
#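 qHTS (up to 57 uM final) was run with 24 h compound exposure of reporter cells at 37 °C. Each well was multiplexed: SteadyGlo luminescence measured ATXN2-luciferase expression after a fluorogenic Gly-Phe-AFC viability readout (25 uM final).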
# USP1-UAF1 inh: Inhibitors of USP1/UAF1: Primary Screen; hit rate 0.23% among 390,000; Ubiquitin carboxyl-terminal hydrolase 1 (Homo sapiens), O94782; Potency, µM (titrated, usually from 57.1 µM), for inactives: at the top dose activity change, negative = inhibition, actives largely listed as inhibitors; recombinant USP1/UAF1, Ub-Rhodamine cleavage fluorescence; further: potency means the concentration at half of the fitted maximal effect; on the % scale 0 is the no-effect control and ±100 the full control effect; nearly all actives have a fitted effect of over 60% in size
#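 USP1/UAF1 complex at 1 nM was preincubated with compound for 15 min at room temperature, then Ub-Rho substrate (150nM final) was added. Fluorescence (480/540 nm) was read kinetically, 6 reads every 60 seconds.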
# ATXN viability: Viability Counterscreen for Primary qHTS for Inhibitors of ATXN expression. Potency, µM (titrated, usually from 56.7 µM), actives largely listed as cytotoxic. hit rate 0.49% among 400,000. S2 cells (HEK-293 line with an ATXN2-luciferase reporter) viability, CellTiter-Fluor protease fluorescence, 24 h; further: potency means the concentration at half of the fitted maximal effect; nearly all actives have a fitted effect of over 40% in size
# Numbers without * were called inactive; i = inactive; ? = inconclusive; . = no result shown; [ ] = dose if it differs, or a comment. Unless noted, the call rests on the fitted dose curve; in most records, active means well fitted curve in the direction sought with a large enough effect; inconclusive means small, poorly fitted or top-dose-only effect, or another doubt; inactive means no such curve, though single readings can be large; an effect the other way counts as inactive or inconclusive.
SMILES,USP2a inh,IL1B secr inh,ATXN2 expr inh,USP1-UAF1 inh,ATXN viability
Cc1ccc(-c2nc(NC(=O)c3nn(C)cc3[N+](=O)[O-])sc2C)cc1C,0%,-119*,?,1%,i
CCC1CN(Cc2ccc(COC)o2)Cc2cc(OC)ccc2O1 (centres undefined),.,.,.,.,i
Cc1cccc(OCC(=O)Oc2ccc(Cl)cc2)c1,.,5,-1%,-27%,i
O=C1N[C@@H](c2ccccc2)COC(=O)[C@@H](Cc2ccc(F)cc2)CC/C=C/C[C@@H]1CC(=O)N(CCO)Cc1ccccc1,-10%,?,?,?,18µM*
CCOc1cc(/C=N/Nc2cccc(C(=O)O)c2)ccc1OC(=O)c1ccccc1,7%,6,14µM*,-24%,i
NNc1nc2c(Cl)c(Cl)ccc2s1,1%,-60*,20%,9%,i
O=C(C1CCCN(S(=O)(=O)c2ccc(Br)cc2)C1)N1CCN(Cc2ccccc2)CC1 (centres undefined),-4%,-52*,-25%,-19%,i
CCCCNc1c(-c2ccc(OC)c(SC(C)CC)c2)nc2cc(C)ccn12 (centres undefined),-12%,-85*,25µM*,?,32µM*
CC(=O)C1=C(c2ccc(Cl)c(Cl)c2)N(C(C)=O)n2c(nnc2-c2ccccc2)S1,.,.,.,-9%,.
Cc1ccc(S(=O)(=O)N2CC3(O)CN(C(=O)OC(C)C)N(C(=O)OC(C)C)CC3(OC(=O)NCc3ccco3)C2)cc1 (centres undefined),.,-56*,9%,-18%,i
Cc1ccc(C)c(C(=O)CN2C(=O)c3ccccc3C2=O)c1,0%,-12,2%,?,i
O=C(NNC(=O)C12CC3CC(CC(C3)C1)C2)c1cnccn1,1%,31,-22%,-16%,?
C[C@H](CO)N1C[C@H](C)[C@@H](CN(C)CC2CCCCC2)Oc2c(NC(=O)Cc3ccccc3)cccc2C1=O,-9%,-70*,?,-16%,32µM*
OCCN1C[C@H](O)[C@@H](O)[C@H](O)[C@@H]1CO,.,.,12%,.,.
COc1cccc(C(=O)CC2(O)C(=O)Nc3ccc(Cl)cc32)c1 (centres undefined),.,.,1%,5%,i
C=CCNC(=O)/C(C#N)=C\c1cc(Cl)c(OCC)c(OC)c1,10%,-91*,-9%,-9%,i
CCOc1ccc(C(F)(F)F)cc1NC(=O)COc1ccc(C(F)(F)F)cc1[N+](=O)[O-],0%,-8,-10%,-7%,i
C/C=C/c1ccc(OCCOc2cccc3cccnc23)c(OC)c1,3%,-62*,27%,-13%,i
C=C1C(=O)C23CCC4C(C)(C(=O)OC)CCCC4(C)C2CCC1(O)C3 (centres undefined),.,-103*,?,-6%,5.3µM*
Nc1nc(NCCCN2CCOCC2)nc(Nc2cccc(F)c2)c1[N+](=O)[O-],2%,-5,?,-9%,?
CO[C@@H]1[C@@H](O[C@@H]2O[C@H](C)[C@@H](O[C@H]3C[C@@](C)(O)[C@@H](O)[C@H](C)O3)[C@H](N(C)C)[C@H]2O)[C@@H](CC=O)C[C@@H](C)[C@@H](O[C@@H]2CC[C@H](N(C)C)[C@@H](C)O2)/C=C/C=C/C[C@@H](C)OC(=O)C[C@H]1O,.,.,.,.,i
COc1cccc(N2CCN(C(=O)c3cc4c(s3)CCCCC4)CC2)c1,-1%,17,.,-17%,i
COC(=O)[C@@H]1CCCN1C(=O)c1cc(NC(=O)c2ccccc2)cc2ncn(C3CCCC3)c12,.,.,.,.,i
COC(=O)C1CCN(Cc2cn(Cc3ccccc3)nc2-c2cc3ccccc3o2)CC1,1%,-17,.,-25%,i
Cc1ccc2oc3c(c(=O)c2c1)C(c1cccc(O)c1)N(Cc1ccccc1Cl)C3=O (centres undefined),.,.,8%,4%,i
SMILES,USP2a inh,IL1B secr inh,ATXN2 expr inh,USP1-UAF1 inh,ATXN viability
Cc1ccc(Cc2c(-c3ccc(Br)cc3)nc3cc(C)ccn23)cc1,.,-8,54%,-27%,?
CC1CC(C)CN(CCOc2ccc(Cl)cc2Cl)C1 (centres undefined),0%,-68*,-31%,-4%,i
COc1ccc(C(=O)Cn2c(=N)n(C)c3ccccc32)cc1,11%,-56*,19%,-9%,?
CCCCCCn1cnc2c(oc3nc4c(cc32)CCCC4)c1=O,-1%,-29,22%,6%,i
COC(=O)Cn1cnc2c(nnn2-c2ccc(F)cc2)c1=O,1%,-4,-3%,12%,i
CCOc1cc(S(=O)(=O)Nc2cc(C)cc(C)c2)ccc1Cl,-4%,-59*,?,-13%,?
CN(Cc1cccc2ccccc12)C(=O)c1cc(COc2c(F)cccc2F)on1,1%,?,.,-8%,i
Clc1ss/c(=N\c2ccccn2)c1Cl,3%,-91*,-9%,-7%,i
O=C(C=Cc1cccnc1)c1ccccc1,.,-106*,?,-17%,.
O=C(NC(c1ccccc1)c1ccsc1)C1CCN(CCOc2ccc(Cl)cc2Cl)CC1 (centres undefined),.,-68*,?,.,.
CC(C)CN(C(=O)Cn1c(C(F)(F)F)nc2ccccc21)c1c(N)n(Cc2ccccc2)c(=O)[nH]c1=O,.,-9,7%,-17%,i
CCc1nnc(NC(=O)c2nc(S(C)(=O)=O)ncc2Cl)s1,.,.,?,-22%,?
Cc1nn2c(-c3cccc(NC(=O)c4ccc(Cl)cc4)c3)nnc2c2ccccc12,.,.,.,-22%,.
Cc1cccc(C(C)C)c1NC(=O)C1CCCN1S(=O)(=O)c1cccc2nsnc12 (centres undefined),.,.,-17%,-25%,i
CN(C)c1ccc(/C=C/C(=O)c2ccc3c(c2)OCO3)cc1,18%,-92*,69%,25µM*,.
COc1ccc2cc(C(=O)/C=C/c3cc(OC)c(O)c(OC)c3)ccc2c1,-1%,-98*,-14%,?,?
COc1ccccc1/C=C1\CCCC2=C1Nc1nnnn1C2c1ccccc1OC (centres undefined),-1%,-101*,-12%,-26%,i
CC(=O)n1cc(N(C(=O)CCl)c2ccccc2)c2ccccc21,2%,-92*,?,-19%,.
c1ccc(N2CCN(Cc3ccc4c(c3)OCO4)CC2)nc1,.,-16,-31%,-13%,i
CC(C)N(C(=O)[C@H]1CC(CC(=O)NCC23CC4CC(CC(C4)C2)C3)C(=O)N2CCc3c([nH]c4ccccc34)[C@]12C)C(C)C (some centres undefined),-1%,-55*,?,-3%,?
COCCN=C1Sc2nc3ccc(C)cc3cc2CN1Cc1cccs1,-6%,-87*,7%,-26%,.
COc1cccc(/C=N/NC(=O)c2cc(-c3cccn3C)n[nH]2)c1,1%,-53*,1%,-14%,i
O=C(NCc1ccccn1)c1cnn(-c2nccc(-c3cccs3)n2)c1C1CC1,.,.,.,.,i
CN(C(=O)c1ccc(NC(=O)Cc2ccc(NC(=O)C3CCN(C(=O)C4CCCC4)CC3)cc2)cc1)C1CC1,2%,-71*,7%,11%,i
CC#CCC(C)[C@H](O)/C=C/[C@@H]1[C@H]2C/C(=C/CCCC(=O)O)C[C@H]2C[C@H]1O (some centres undefined),.,.,.,.,i
COc1ccc(-c2oc3ncn4nc(COc5ccc(Cl)cc5)nc4c3c2-c2ccc(OC)cc2)cc1,.,.,-2%,-16%,?
Cc1cc(/N=C/C=C2\N(C)c3ccccc3C2(C)C)n(CCC#N)n1,-2%,-90*,?,4%,.
